Reference: the supplement of paper PMC11732987, “Enantioselective OTUD7B fragment discovery through chemoproteomics screening and high-throughput optimisation” (Communications Chemistry, 2025)

Legend:
Assay in all cases: log2 ratio of Biotin-Ahx-Ub-VS probe labelling (fragment/DMSO); higher = less target engagement (more negative = stronger competition), active = hit call of the paper (q ≤ 0.05, log2 ratio ≤ -1)
Conditions in all cases: compound concentration: 200 uM; treatment time: 3 h
ALG13 = biological target: T1, ALG13 (UniProt Q9NP73)
T1 sequence (whole entry): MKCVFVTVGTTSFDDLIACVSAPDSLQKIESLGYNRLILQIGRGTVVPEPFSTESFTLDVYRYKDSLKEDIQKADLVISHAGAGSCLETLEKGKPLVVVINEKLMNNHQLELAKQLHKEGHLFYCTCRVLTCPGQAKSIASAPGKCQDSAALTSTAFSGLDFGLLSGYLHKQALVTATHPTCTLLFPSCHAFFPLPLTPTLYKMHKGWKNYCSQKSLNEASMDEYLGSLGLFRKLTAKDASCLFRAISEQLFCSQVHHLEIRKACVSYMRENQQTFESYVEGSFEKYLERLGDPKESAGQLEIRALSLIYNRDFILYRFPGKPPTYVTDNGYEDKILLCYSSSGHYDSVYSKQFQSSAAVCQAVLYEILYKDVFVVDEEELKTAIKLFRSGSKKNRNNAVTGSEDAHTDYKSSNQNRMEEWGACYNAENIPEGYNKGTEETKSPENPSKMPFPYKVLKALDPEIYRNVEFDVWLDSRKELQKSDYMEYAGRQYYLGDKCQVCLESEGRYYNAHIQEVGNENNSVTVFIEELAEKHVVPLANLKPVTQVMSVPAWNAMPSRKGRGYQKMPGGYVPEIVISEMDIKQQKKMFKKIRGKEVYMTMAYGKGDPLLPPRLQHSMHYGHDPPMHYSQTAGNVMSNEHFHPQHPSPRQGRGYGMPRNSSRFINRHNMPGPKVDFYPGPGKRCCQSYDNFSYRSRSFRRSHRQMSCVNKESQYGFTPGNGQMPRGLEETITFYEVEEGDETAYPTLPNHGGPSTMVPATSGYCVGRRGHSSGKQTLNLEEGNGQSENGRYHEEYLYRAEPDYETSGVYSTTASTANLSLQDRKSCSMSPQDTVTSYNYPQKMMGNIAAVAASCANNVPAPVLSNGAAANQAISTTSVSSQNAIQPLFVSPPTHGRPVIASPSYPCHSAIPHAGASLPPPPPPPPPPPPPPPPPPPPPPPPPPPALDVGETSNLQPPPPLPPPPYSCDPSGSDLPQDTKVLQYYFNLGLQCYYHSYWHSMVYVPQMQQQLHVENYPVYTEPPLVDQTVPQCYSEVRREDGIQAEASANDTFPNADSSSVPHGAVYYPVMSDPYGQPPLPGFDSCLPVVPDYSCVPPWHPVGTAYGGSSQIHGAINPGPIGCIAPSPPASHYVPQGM
Procedure, shortened: (§1)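 HEK293T lysate (495 µg per sample, in Tris/CHAPS/IGEPAL buffer with protease inhibitors) was exposed in triplicate for 3 h to fragment at 200 µM or to vehicle, then to Biotin-Ahx-Ub-VS at 0.5 µM final for 1 h. Labelled DUBs were enriched on NeutrAvidin, digested with LysC and trypsin, and analysed by diaPASEF LC-MS/MS. Spectronaut label-free quantities were normalised to the global median, and values are average log2 ratios of fragment over vehicle from an unpaired t-test. Only proteins with ≥2 unique peptides were used.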

ATXN3 = ATXN3 (UniProt P54252)
Procedure, shortened: as §1

BAP1 = biological target: T2, BAP1 (UniProt Q92560)
T2 sequence (whole entry): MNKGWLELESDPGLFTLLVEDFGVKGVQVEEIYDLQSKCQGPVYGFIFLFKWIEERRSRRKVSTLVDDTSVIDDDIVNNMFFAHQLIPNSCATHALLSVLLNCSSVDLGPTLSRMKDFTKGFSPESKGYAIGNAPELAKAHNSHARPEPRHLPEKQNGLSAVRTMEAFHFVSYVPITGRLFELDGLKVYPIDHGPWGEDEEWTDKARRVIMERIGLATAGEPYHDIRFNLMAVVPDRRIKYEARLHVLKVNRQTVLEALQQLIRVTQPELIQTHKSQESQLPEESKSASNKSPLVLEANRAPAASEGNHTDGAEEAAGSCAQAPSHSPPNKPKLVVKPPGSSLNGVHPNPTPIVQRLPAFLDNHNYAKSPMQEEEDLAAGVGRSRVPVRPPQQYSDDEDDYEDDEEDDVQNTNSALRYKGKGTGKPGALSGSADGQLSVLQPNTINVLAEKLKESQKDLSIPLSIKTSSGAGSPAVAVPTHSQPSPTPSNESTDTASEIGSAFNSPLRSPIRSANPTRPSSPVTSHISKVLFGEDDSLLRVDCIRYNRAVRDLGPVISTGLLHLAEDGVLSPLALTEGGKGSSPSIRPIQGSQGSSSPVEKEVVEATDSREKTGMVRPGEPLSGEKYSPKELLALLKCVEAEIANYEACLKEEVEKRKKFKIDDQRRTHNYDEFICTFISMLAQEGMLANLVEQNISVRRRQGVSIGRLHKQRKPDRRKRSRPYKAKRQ
Procedure, shortened: as §1

EIF3F = EIF3F (UniProt O00303)
Procedure, shortened: as §1

EIF3H = EIF3H (UniProt O15372)
Procedure, shortened: as §1

FAM105A = biological target: T3, FAM105A (UniProt Q9NUU6)
T3 sequence (whole entry): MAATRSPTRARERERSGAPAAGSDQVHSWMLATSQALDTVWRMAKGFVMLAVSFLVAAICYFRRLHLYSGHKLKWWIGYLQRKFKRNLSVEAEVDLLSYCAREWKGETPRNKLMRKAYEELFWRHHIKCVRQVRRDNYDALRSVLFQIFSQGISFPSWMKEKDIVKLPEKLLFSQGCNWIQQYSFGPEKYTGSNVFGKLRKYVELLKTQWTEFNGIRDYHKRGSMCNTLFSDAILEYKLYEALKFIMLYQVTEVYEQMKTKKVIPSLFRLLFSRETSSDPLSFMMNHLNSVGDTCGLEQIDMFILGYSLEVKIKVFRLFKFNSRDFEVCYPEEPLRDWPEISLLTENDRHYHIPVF
Procedure, shortened: as §1

OTUB1 = OTUB1 (UniProt Q96FW1)
Procedure, shortened: as §1

OTUD4 = biological target: T4, OTUD4 (UniProt Q01804)
T4 sequence (whole entry): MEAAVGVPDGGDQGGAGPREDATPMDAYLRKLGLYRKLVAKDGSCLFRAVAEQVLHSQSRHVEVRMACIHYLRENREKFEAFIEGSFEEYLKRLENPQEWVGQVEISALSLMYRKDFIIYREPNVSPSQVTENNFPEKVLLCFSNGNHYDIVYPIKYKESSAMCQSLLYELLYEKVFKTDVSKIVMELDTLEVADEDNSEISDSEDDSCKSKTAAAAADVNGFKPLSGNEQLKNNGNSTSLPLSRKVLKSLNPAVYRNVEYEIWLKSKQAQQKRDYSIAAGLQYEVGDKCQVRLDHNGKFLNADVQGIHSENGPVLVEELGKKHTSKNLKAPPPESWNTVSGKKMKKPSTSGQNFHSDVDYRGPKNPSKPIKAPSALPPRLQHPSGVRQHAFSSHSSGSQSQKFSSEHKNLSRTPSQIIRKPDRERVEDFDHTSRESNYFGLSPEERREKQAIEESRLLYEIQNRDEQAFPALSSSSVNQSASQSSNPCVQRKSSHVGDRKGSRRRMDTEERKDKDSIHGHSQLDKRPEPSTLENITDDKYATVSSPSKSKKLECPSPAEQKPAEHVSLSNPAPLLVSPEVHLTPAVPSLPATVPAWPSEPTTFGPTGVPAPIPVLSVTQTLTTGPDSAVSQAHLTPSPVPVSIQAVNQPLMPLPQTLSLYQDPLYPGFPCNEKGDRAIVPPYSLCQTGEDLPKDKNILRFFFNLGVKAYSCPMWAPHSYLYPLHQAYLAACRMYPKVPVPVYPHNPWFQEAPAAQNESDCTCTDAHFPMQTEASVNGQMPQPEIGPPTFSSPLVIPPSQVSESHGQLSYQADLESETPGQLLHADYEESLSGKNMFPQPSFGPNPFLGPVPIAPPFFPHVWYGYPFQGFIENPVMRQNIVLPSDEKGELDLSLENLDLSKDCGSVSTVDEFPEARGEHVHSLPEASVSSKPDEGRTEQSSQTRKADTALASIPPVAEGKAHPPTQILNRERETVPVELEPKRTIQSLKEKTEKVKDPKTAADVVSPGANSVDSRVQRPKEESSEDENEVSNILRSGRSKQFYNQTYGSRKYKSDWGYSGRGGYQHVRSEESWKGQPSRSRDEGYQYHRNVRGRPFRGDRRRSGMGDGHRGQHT
Procedure, shortened: as §1

OTUD5 = biological target: T5, OTUD5 (UniProt Q96G74)
T5 sequence (whole entry): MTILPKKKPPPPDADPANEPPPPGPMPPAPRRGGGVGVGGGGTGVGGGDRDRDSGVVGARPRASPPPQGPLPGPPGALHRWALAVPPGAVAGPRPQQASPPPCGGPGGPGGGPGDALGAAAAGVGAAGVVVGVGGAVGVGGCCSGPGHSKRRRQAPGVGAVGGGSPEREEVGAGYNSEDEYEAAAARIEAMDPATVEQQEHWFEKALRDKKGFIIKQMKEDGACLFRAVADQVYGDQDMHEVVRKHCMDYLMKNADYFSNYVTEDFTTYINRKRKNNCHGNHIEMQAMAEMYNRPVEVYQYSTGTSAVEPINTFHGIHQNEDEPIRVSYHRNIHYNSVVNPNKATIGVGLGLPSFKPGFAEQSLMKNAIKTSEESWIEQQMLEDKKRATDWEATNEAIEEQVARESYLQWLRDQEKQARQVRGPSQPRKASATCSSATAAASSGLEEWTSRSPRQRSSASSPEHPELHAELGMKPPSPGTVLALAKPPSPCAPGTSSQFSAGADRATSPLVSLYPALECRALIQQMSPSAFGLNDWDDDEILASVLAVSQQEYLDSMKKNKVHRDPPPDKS
Procedure, shortened: as §1

Measured: log2 ratio of Biotin-Ahx-Ub-VS probe labelling

Sequence of EIF3F (O00303 whole entry): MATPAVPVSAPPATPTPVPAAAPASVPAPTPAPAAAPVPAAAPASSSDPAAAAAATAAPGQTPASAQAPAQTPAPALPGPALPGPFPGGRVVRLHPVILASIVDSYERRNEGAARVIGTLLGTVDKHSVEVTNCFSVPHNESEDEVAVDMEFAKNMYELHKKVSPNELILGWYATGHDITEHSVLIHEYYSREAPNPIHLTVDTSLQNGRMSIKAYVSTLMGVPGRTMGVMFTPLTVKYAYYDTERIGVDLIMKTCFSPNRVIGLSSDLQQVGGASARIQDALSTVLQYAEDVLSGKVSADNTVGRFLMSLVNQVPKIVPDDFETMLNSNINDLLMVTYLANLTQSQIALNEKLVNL
Sequence of OTUB1 (Q96FW1 whole entry): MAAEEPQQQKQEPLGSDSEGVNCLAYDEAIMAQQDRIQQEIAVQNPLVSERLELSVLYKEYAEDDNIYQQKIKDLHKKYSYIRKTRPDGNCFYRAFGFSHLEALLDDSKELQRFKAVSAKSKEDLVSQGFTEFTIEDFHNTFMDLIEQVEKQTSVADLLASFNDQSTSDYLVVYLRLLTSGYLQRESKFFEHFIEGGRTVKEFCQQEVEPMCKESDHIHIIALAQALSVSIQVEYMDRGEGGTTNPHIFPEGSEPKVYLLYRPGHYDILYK
Sequence of ATXN3 (P54252 whole entry): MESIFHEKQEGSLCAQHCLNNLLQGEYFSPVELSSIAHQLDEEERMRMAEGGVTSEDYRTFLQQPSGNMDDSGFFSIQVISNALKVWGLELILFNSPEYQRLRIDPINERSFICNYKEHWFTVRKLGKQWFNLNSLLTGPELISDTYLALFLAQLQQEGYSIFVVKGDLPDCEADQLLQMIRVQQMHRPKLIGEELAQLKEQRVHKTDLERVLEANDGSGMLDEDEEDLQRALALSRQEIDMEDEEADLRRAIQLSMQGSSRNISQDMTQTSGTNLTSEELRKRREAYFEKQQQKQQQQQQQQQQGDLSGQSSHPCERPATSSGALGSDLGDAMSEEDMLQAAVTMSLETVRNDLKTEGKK
Sequence of EIF3H (O15372 whole entry): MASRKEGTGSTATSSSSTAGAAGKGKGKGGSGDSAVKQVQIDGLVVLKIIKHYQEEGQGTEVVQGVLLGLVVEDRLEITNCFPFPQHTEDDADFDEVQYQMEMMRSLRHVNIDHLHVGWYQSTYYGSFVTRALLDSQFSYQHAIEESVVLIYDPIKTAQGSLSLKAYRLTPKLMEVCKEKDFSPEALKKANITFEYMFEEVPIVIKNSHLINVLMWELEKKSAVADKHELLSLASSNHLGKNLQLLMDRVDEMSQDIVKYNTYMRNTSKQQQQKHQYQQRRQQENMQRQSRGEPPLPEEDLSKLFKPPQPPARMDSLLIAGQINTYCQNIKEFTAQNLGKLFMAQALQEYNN

CCCn1nccc1NC(=O)CCl
active: BAP1 -3.06
inactive: ALG13 0.12 | ATXN3 -0.199 | EIF3F -0.613 | EIF3H 0.123 | FAM105A 0.145 | OTUB1 -0.396 | OTUD4 0.00925 | OTUD5 -0.138
